# In the supplement of paper PMC10849652:
# Of roughly 8,800 targets only a part is listed; those with a hit were picked by preference. About 0.5% of all pairs of compound and target were hits. Values without a mark were called inactive.
# Key:
# Experiment in all cases: log2 fold change, soluble protein after heating vs DMSO (PISA); higher = thermal stabilisation; K562 lysate, 10 uM; active = over 0.2 and 3.5 SD of the protein, either way, in both replicates (recomputed)
# [1] = compound: Cc1cn(-c2cc(NC(=O)c3ccc(C)c(Nc4nccc(-c5cccnc5)n4)c3)cc(C(F)(F)F)c2)cn1 [nilotinib]
# In short: (§1)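 K562 pellets were dounce-homogenised in PBS pH 7.4 containing 1 mM MgCl2, and the crude extract, at 1 mg/mL protein, was exposed to 10 μM compound for 30 min. Aliquots were heated for 3 min across 48°C-58°C, pooled, brought to 0.5% NP-40 at 4°C and spun at 21,000xg for 90 min, with the supernatant taken as soluble protein. TMTpro 16plex LC-MS/MS with equalised channel sums quantified that protein. Values are log-two fold changes in thermal stability relative to solvent controls, taken from duplicates.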
# [2] = compound: Cc1nc(Nc2n[nH]c3c2CN(C(=O)N[C@H](CN(C)C)c2ccccc2)C3(C)C)c2sccc2n1
# In short: as §1
# [3] = compound: Cc1nc(Nc2ncc(C(=O)Nc3c(C)cccc3Cl)s2)cc(N2CCN(CCO)CC2)n1 [dasatinib]
# In short: as §1
# [4] = compound: Cc1ncc(-c2ccnc(Nc3ccc(S(C)(=O)=O)cc3)n2)n1C(C)C
# In short: as §1
# [5] = compound: Cn1cc(-c2ccc3c(c2)CCN3C(=O)Cc2cccc(C(F)(F)F)c2)c2c(N)ncnc21
# In short: as §1
# [6] = compound: Cn1cc(CNCC2CCN(c3ncc(C(=O)NO)cn3)CC2)c2ccccc21 [quisinostat]
# In short: as §1
# [7] = compound: Cn1cncc1[C@@](N)(c1ccc(Cl)cc1)c1ccc2c(c1)c(-c1cccc(Cl)c1)cc(=O)n2C [tipifarnib]
# In short: as §1
# [8] = compound: NC(=O)Nc1cc(-c2cccc(F)c2)sc1C(=O)N[C@H]1CCCNC1
# In short: as §1
# [9] = compound: NC(=O)c1cnc(N[C@@H]2CCCC[C@@H]2N)nc1Nc1cccc(-n2nccn2)c1
# In short: as §1
# [10] = compound: NC1(c2ccc(-c3nc4ccn5c(=O)[nH]nc5c4cc3-c3ccccc3)cc2)CCC1
# In short: as §1
# [11] = compound: NCC(=O)Nc1ccc(-n2nc(C(F)(F)F)cc2-c2ccc3c(ccc4ccccc43)c2)cc1
# In short: as §1
# [12] = compound: O=C(CCCCCCC(=O)Nc1ccccc1)NO [vorinostat]
# In short: as §1
# [13] = compound: O=C(O)c1ccc2c(c1)nc(Nc1cccc(Cl)c1)c1ccncc12 [silmitasertib]
# In short: as §1
# [14] = compound: O=C1NC(=O)C(c2cnc3ccccn23)=C1c1cn2c3c(cc(F)cc13)CN(C(=O)N1CCCCC1)CC2
# In short: as §1
# [15] = compound: c1cn2cc(-c3ccc4cn[nH]c4c3)nc(Nc3ccc(N4CCOCC4)cc3)c2n1 [entospletinib]
# In short: as §1
# Chain of UniProt P07948 (P07948 whole entry, looked up): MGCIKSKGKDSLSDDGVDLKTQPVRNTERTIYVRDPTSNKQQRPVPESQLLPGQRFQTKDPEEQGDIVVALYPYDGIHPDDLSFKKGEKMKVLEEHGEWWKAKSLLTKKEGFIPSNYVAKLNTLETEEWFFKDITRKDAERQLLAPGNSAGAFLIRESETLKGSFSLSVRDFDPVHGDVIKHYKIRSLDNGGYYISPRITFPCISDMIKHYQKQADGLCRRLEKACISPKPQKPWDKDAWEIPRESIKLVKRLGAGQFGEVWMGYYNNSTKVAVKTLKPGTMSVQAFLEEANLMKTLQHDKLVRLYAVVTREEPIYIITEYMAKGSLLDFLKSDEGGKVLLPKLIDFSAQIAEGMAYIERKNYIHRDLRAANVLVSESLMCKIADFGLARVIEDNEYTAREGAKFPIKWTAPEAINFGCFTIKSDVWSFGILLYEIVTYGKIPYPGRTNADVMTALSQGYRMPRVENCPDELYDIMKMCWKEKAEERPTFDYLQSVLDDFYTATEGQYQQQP
# Chain of UniProt Q9H8H3 (Q9H8H3 whole entry, looked up): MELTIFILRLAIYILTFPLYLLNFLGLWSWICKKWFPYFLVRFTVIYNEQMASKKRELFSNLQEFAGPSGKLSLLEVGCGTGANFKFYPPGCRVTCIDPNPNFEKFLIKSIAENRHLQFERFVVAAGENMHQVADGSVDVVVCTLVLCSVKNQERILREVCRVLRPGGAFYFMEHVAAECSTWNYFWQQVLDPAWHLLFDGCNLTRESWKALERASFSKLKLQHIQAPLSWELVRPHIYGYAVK
# Chain of UniProt Q8NG31 (Q8NG31 whole entry, looked up): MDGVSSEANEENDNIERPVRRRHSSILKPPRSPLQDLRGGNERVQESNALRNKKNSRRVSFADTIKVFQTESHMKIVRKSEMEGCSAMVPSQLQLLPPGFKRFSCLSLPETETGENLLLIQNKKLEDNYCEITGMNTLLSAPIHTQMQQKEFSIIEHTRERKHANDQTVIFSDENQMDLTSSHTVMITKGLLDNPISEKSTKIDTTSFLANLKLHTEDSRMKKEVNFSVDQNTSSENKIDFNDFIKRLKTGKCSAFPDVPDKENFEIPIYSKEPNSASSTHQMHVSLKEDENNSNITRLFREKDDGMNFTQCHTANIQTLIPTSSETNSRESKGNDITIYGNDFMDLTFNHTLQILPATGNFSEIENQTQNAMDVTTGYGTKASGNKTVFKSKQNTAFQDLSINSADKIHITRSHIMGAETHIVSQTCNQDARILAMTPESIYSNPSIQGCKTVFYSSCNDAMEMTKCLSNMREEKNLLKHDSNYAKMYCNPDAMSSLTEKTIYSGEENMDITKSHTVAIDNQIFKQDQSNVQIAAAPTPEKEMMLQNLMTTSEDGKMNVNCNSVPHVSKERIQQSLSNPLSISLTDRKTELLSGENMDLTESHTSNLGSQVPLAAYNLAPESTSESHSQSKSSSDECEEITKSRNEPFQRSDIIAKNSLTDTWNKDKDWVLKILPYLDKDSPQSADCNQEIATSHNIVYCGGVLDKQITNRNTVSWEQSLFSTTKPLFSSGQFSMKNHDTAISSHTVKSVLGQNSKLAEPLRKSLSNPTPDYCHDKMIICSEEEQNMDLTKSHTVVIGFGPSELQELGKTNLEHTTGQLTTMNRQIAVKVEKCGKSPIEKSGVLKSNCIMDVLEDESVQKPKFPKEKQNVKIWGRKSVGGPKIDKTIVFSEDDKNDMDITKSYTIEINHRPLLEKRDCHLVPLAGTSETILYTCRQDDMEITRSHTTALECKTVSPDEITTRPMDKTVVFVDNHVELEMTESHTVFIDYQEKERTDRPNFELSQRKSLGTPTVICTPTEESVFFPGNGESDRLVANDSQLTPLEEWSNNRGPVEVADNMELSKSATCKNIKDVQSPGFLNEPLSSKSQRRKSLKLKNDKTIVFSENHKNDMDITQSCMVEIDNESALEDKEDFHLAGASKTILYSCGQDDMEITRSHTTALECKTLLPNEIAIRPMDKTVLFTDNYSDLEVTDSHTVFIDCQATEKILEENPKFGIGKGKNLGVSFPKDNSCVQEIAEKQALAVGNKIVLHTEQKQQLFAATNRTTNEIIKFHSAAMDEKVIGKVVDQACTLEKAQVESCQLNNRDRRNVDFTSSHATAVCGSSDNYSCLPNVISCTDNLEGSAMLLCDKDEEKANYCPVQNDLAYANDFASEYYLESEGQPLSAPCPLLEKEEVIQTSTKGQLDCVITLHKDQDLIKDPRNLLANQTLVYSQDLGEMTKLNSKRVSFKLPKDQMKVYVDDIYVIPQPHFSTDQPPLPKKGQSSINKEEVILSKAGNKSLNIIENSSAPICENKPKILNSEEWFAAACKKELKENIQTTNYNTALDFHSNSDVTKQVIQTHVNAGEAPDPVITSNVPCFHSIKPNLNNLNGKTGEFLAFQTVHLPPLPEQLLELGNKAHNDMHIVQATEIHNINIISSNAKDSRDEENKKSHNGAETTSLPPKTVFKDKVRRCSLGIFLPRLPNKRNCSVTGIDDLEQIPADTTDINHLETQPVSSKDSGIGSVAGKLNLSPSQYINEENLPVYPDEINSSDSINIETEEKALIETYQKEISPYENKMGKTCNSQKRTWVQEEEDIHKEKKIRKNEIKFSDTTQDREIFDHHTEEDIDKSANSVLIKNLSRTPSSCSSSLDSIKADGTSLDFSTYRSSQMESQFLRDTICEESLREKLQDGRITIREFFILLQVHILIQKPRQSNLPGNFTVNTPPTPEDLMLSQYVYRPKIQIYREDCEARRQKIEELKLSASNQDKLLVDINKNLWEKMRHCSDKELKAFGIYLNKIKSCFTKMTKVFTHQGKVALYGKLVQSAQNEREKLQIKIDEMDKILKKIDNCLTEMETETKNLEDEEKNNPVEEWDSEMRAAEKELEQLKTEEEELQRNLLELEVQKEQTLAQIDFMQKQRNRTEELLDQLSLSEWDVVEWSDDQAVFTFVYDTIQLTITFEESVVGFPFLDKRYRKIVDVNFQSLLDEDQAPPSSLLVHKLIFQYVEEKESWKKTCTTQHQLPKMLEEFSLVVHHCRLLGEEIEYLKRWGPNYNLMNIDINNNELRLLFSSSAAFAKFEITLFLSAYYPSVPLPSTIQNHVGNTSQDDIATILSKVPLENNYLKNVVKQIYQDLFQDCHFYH
# Chain of UniProt Q9Y6X9 (Q9Y6X9 whole entry, looked up): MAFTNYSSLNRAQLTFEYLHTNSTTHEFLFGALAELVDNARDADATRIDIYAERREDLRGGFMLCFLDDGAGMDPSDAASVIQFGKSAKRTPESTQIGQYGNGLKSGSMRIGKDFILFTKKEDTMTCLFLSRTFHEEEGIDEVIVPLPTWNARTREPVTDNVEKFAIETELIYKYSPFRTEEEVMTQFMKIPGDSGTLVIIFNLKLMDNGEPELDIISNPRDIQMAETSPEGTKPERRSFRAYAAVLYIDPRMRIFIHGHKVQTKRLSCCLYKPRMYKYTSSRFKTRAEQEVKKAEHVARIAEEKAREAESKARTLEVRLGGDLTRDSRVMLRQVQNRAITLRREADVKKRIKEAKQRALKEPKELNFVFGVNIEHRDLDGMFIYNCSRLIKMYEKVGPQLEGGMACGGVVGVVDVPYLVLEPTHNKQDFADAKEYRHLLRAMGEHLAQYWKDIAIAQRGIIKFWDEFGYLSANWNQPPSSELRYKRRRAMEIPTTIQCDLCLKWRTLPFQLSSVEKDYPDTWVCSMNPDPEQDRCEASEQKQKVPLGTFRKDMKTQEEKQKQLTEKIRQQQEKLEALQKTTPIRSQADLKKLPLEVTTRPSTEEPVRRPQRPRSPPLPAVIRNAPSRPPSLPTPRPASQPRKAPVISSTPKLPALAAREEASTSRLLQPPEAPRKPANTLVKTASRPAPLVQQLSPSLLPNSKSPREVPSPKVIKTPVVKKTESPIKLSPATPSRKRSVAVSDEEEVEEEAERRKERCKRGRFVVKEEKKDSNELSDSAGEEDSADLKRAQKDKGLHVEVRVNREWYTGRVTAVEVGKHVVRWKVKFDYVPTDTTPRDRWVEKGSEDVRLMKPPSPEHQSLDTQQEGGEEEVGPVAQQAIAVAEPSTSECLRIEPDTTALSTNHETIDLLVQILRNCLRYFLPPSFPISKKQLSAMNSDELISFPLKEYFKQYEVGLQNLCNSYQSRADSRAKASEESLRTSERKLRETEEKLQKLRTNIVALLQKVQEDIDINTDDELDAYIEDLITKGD
# Chain of UniProt P11279 (P11279 whole entry, looked up): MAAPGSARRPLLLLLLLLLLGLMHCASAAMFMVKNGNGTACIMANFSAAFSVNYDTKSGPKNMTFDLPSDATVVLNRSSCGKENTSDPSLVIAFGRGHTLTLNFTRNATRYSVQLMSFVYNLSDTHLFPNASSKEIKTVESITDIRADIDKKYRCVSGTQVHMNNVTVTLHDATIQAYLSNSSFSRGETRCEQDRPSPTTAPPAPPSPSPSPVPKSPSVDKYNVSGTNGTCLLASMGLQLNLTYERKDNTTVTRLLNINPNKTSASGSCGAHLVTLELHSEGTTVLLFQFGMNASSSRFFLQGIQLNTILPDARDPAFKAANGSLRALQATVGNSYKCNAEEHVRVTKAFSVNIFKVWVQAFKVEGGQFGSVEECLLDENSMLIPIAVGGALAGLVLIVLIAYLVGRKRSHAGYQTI
# Chain of UniProt Q9BV79 (Q9BV79 whole entry, looked up): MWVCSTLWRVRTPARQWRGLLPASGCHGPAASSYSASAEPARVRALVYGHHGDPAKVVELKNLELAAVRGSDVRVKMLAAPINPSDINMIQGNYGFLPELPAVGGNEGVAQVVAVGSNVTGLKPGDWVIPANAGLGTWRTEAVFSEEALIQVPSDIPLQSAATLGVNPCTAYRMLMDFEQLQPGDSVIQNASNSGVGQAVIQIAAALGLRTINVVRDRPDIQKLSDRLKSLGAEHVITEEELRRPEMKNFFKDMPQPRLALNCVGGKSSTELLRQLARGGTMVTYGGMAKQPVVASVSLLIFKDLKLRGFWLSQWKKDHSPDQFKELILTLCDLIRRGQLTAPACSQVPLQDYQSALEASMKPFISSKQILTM
Target,log2 fold change [1],log2 fold change [2],log2 fold change [3],log2 fold change [4],log2 fold change [5],log2 fold change [6],log2 fold change [7],log2 fold change [8],log2 fold change [9],log2 fold change [10],log2 fold change [11],log2 fold change [12],log2 fold change [13],log2 fold change [14],log2 fold change [15]
KNL1 (UniProt Q8NG31),0.011,-0.004,-0.014,0.02,0.012,-0.048,-0.06,0.023,0.024,-0.001,0.022,-0.254 (active),-0.003,-0.009,-0.011
LAMP1 (UniProt P11279),0.021,-0.033,-0.058,0.002,-0.036,-0.113,-0.012,0.016,-0.003,-0.017,0.007,0.095,-0.009,-0.05,-0.004
LBR (UniProt Q14739),-0.026,0.015,-0.04,-0.004,0.003,0.065,-0.03,-0.048,0.006,0.08,-0.121,0.17,-0.001,-0.076,-0.009
LRWD1 (UniProt Q9UFC0),0.026,-0.05,-0.055,0.017,0.02,-0.132,0.007,0.053,0.017,-0.033,-0.022,-0.322 (active),-0.008,-0.011,0.006
MORC2 (UniProt Q9Y6X9),-0.012,-0.02,-0.046,0.006,0.051,-0.05,0.024,0.049,0.028,-0.001,0.014,-0.328 (active),0.103,-0.015,0.013
LETM1 (UniProt O95202),0.038,-0.021,-0.008,0.048,0.007,0.043,0.008,-0.012,-0.011,-0.024,-0.041,0.084,-0.021,-0.006,0.009
MECR (UniProt Q9BV79),-0.085,0.012,-0.03,-0.004,0.02,0.07,-0.009,-0.041,0.02,-0.028,-0.037,-0.268 (active),0.009,-0.016,0.011
LSS (UniProt P48449),0.042,0.001,0.016,-0.025,0.047,-0.022,-0.065,0.003,0.083,0.092,-0.042,0.049,-0.039,-0.014,-0.043
LYN (UniProt P07948),0.158,0.218,0.457,-0.026,0.095,-0.125,-0.154,0.842 (active),0.084,-0.037,0.025,-0.305,-0.058,-0.108,0.149
METTL7A (UniProt Q9H8H3),0.168,0.014,0.198,-0.01,0.096,-0.112,0.03,-0.026,-0.055,-0.068,0.037,0.017,-0.053,0.274,-0.001
